Measured values reported in PubChem BioAssay.
Where “and” joins values, the source holds several entries; their conditions need not be identical. Identical values can stand only once. Inconclusive results are not listed. Calls of active or inactive are those of the source.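 How the source made its calls, unless noted: active means normalized viability below 100% at a tested concentration; inactive means the rest.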

Assays:
[1] = viability loss in pontine glioma line – cell-based, SU-DIPG-XXV, MIPE5.0, CellTiter-Glo, qHTS, dose response (AID 1347065; cut-off not given, nearly all actives have AC50 up to about 26 µM;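 further: cells exposed to compound for 48 hours before ATP readout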); conditions: CellTiter-Glo ATP luminescence
[2] = growth inhibition of DIPG cells – cell-based, MIPE4.0 library, CellTiter-Glo luminescence, qHTS (AID 1347066; cut-off not given, nearly all actives have AC50 up to about 30 µM;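 further: cells exposed to compound for 48 hours before readout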); conditions: SU-DIPG-VI viability, CellTiter-Glo ATP luminescence
[3] = JHH-DIPG-1 glioma cell viability, MIPE5.0 library, CellTiter-Glo luminescence, qHTS (AID 1347067; cut-off not given, nearly all actives have AC50 up to about 26 µM;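 further: cells exposed to compound for 48 hours before readout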); conditions: JHH-DIPG-1 glioma viability, CellTiter-Glo ATP luminescence
[4] = growth inhibition of DIPG cells – cell-based, MIPE5.0 library, qHTS (AID 1347068; cut-off not given, nearly all actives have IC50 up to about 30 µM;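 on IC50: cells exposed to compound for 48 hours before viability readout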); conditions: SU-DIPG-XXV viability
[5] = viability loss with induced miR-34 in A549 – imaging, A549 dox-inducible miR-34, nuclei and caspase counts, primary screen (AID 1347080;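 active means compounds whose cell count with miR-34 switched on is under 0.7 times the count with it off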); conditions: A549 miR-34 inducible, Hoechst nuclei count, 48 h
[6] = chitosan synthesis blockers in C. neoformans – flow cytometry, Cibacron Brilliant Red staining (AID 1347148; call rule not given here;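 further: compound exposure lasted three days at 37 degrees C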); conditions: Cryptococcus neoformans chitosan, stronger effect = lower value; at 10 µM unless noted
[7] = MELAS cybrid and Rieske KO viability enhancers – cell-based, MELAS cybrids, Rieske KO mouse fibroblasts, CellTiter-Glo, primary screen (AID 1508586;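 active means mean z-score across replicates of 1.96 or higher in either the MELAS or the Rieske mutant cell line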;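 further: z relative to plate mean and SD of compound and empty wells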); conditions: low glucose
[8] = blockers of cellular phospholipid synthesis – cell-based, LOPAC library, screen 4, primary screen (AID 1347384; call rule not given here); conditions: animal cells, phospholipid biosynthesis inhibition screen; at 10 µM
[9] = compounds altering HSF1 focus formation in cells – imaging, Selleck Cancer Library (AID 1347162; in the data active means plate-normalised HSF1 focus index below about 0.46); conditions: human cells, HSF1 nuclear foci imaging, at 10 µM; SSMD: measured here: HSF1 foci SSMD mean; cell count: measured here: cell number; plate-normalised HSF1 focus index: stronger effect = lower value
[10] = drug combination growth inhibition, ovarian cancer – cell-based, oncology-focused library, rucaparib conditional, profiling panel (AID 1508598); conditions: patient-derived ovarian cancer cells, CellTiter-Glo viability, 144 h, stronger effect = lower value
[11] = stronger effect = lower value, cell number ratio, induced over uninduced
[12] = measured here: relative caspase fold change +Dox/-Dox
[13] = measured here: total cells with miR-34 induction, stronger effect = lower value
[14] = measured here: total cells without miR-34 induction
[15] = MELAS cybrid survival, CellTiter-Glo 48 h, stronger effect = higher value
[16] = Rieske KO mouse fibroblast survival, CellTiter-Glo 72 h
[17] = at 0.000305 µM, OCI-C5x cells, with rucaparib 10 µM, 100% = cells with rucaparib alone
[18] = at 0.000305 µM, OCI-C5x cells, without rucaparib
[19] = at 0.000305 µM, OCI-P5x cells, with rucaparib 20 µM, 100% = cells with rucaparib alone
[20] = at 0.000305 µM, OCI-P5x cells, without rucaparib
[21] = at 0.00122 µM, OCI-C5x cells, with rucaparib 10 µM, 100% = cells with rucaparib alone
[22] = at 0.00122 µM, OCI-C5x cells, without rucaparib
[23] = at 0.00122 µM, OCI-P5x cells, with rucaparib 20 µM, 100% = cells with rucaparib alone
[24] = at 0.00122 µM, OCI-P5x cells, without rucaparib
[25] = at 0.00488 µM, OCI-C5x cells, with rucaparib 10 µM, 100% = cells with rucaparib alone
[26] = at 0.00488 µM, OCI-C5x cells, without rucaparib
[27] = at 0.00488 µM, OCI-P5x cells, with rucaparib 20 µM, 100% = cells with rucaparib alone
[28] = at 0.00488 µM, OCI-P5x cells, without rucaparib
[29] = at 0.0195 µM, OCI-C5x cells, with rucaparib 10 µM, 100% = cells with rucaparib alone
[30] = at 0.0195 µM, OCI-C5x cells, without rucaparib
[31] = at 0.0195 µM, OCI-P5x cells, with rucaparib 20 µM, 100% = cells with rucaparib alone
[32] = at 0.0195 µM, OCI-P5x cells, without rucaparib
[33] = at 0.0781 µM, OCI-C5x cells, with rucaparib 10 µM, 100% = cells with rucaparib alone
[34] = at 0.0781 µM, OCI-C5x cells, without rucaparib
[35] = at 0.0781 µM, OCI-P5x cells, with rucaparib 20 µM, 100% = cells with rucaparib alone
[36] = at 0.0781 µM, OCI-P5x cells, without rucaparib
[37] = at 0.313 µM, OCI-C5x cells, with rucaparib 10 µM, 100% = cells with rucaparib alone
[38] = at 0.313 µM, OCI-C5x cells, without rucaparib
[39] = at 0.313 µM, OCI-P5x cells, with rucaparib 20 µM, 100% = cells with rucaparib alone
[40] = at 0.313 µM, OCI-P5x cells, without rucaparib
[41] = at 1.25 µM, OCI-C5x cells, with rucaparib 10 µM, 100% = cells with rucaparib alone
[42] = at 1.25 µM, OCI-C5x cells, without rucaparib
[43] = at 1.25 µM, OCI-P5x cells, with rucaparib 20 µM, 100% = cells with rucaparib alone
[44] = at 1.25 µM, OCI-P5x cells, without rucaparib
[45] = at 5 µM, OCI-C5x cells, with rucaparib 10 µM, 100% = cells with rucaparib alone
[46] = at 5 µM, OCI-C5x cells, without rucaparib
[47] = at 5 µM, OCI-P5x cells, with rucaparib 20 µM, 100% = cells with rucaparib alone
[48] = at 5 µM, OCI-P5x cells, without rucaparib

CC1=NN(c2ccccc2)C(=O)C1
5320 and 7500 and 8540: cell count [5, 13]
inactive: outcome [1] | outcome [2] | outcome [3] | outcome [4] | fold change [5, 11] 0.988 and 0.936 and 0.929 | fold fluorescence [6] 4.15 [at 287 µM] | z-score [7, 15] -0.423
0.941 and 1.18 and 0.593: fold change [5, 12]
0.67: z-score [7, 16]
5390 and 8010 and 9190: cell count [5, 14]

O=C(Nc1ccc([N+](=O)[O-])cc1Cl)c1cc(Cl)ccc1O
0.641 and 1.64 and 2.16: fold change [5, 12]
-0.036: z-score [7, 16]
active: AC50 [1] 1.18 µM | AC50 [2] 0.59 µM | AC50 [3] 0.833 µM | IC50 [4] 1.32 µM | outcome [8]
1500 and 2060 and 8890: cell count [5, 13]
1770 and 2000 and 8060: cell count [5, 14]
inactive: fold change [5, 11] 0.851 and 1.03 and 1.1 | z-score [7, 15] -1.03

CN(C)CC/C=C1/c2ccccc2COc2ccc(CC(=O)O)cc21
10900: cell count [5, 14]
inactive: outcome [1] | outcome [2] | outcome [3] | outcome [4] | fold change [5, 11] 0.88 | z-score [7, 15] 0.699 and 0.823
0.692: fold change [5, 12]
-0.41 and 0.615: z-score [7, 16]
9640: cell count [5, 13]

CCOc1cc(CC(=O)N[C@@H](CC(C)C)c2ccccc2N2CCCCC2)ccc1C(=O)O
0.416: z-score [7, 16]
inactive: outcome [1] | outcome [2] | outcome [3] | outcome [4] | fold change [5, 11] 0.924 and 0.888 and 0.976 | z-score [7, 15] -0.407
0.881 and 1.49 and 4.38: fold change [5, 12]
9210 and 9560 and 12300: cell count [5, 14]
8510 and 8490 and 12000: cell count [5, 13]

C[C@]12CC[C@@H]3c4ccc(O)cc4CC[C@H]3[C@@H]1C[C@@H](O)[C@@H]2O
9380 and 8690: cell count [5, 13]
0.79 and 0.38: z-score [7, 16]
active: AC50 [3] 23.5 µM
9810 and 9670: cell count [5, 14]
0.729 and 1.36: fold change [5, 12]
inactive: outcome [1] | outcome [2] | outcome [4] | fold change [5, 11] 0.957 and 0.899 | z-score [7, 15] 0.707 and -0.312

O=C(O)CCNC(=O)c1ccc(N=Nc2ccc(O)c(C(=O)O)c2)cc1
0.807 and 0.806 and 1.14: fold change [5, 12]
-1.16: z-score [7, 16]
9490 and 8360 and 10300: cell count [5, 14]
inactive: outcome [1] | outcome [2] | outcome [3] | outcome [4] | fold change [5, 11] 0.971 and 0.94 and 0.899 | z-score [7, 15] -1.26
9210 and 7860 and 9290: cell count [5, 13]

Cc1nc(-c2ccc(OCC(C)C)c(C#N)c2)sc1C(=O)O
0.915 and 0.811: fold change [5, 12]
inactive: outcome [1] | outcome [2] | outcome [3] | outcome [4] | fold change [5, 11] 0.998 and 0.915 | plate-normalised HSF1 focus index [9] 1.06 | z-score [7, 15] 0.976 | viability [10, 17] 118% | viability [10, 18] 111% | viability [10, 21] 115% | viability [10, 22] 122% | viability [10, 23] 102% | viability [10, 25] 112% | viability [10, 26] 109% | viability [10, 27] 109% | viability [10, 28] 100% | viability [10, 29] 111% | viability [10, 30] 110% | viability [10, 31] 105% | viability [10, 32] 104% | viability [10, 33] 109% | viability [10, 34] 112% | viability [10, 35] 104% | viability [10, 36] 108% | viability [10, 37] 110% | viability [10, 38] 109% | viability [10, 40] 109% | viability [10, 41] 108% | viability [10, 42] 118% | viability [10, 43] 102% | viability [10, 44] 109% | viability [10, 45] 118% | viability [10, 46] 134% | viability [10, 47] 103% | viability [10, 48] 108%
1.2: SSMD [9]
0.13: z-score [7, 16]
6840: cell count [9]
8870 and 7400: cell count [5, 13]
8880 and 8080: cell count [5, 14]
active: viability [10, 19] 91.2% | viability [10, 20] 99.9% | viability [10, 24] 99.6% | viability [10, 39] 97.1%

CNC[C@H](O)c1cccc(O)c1
9300 and 10900 and 13200: cell count [5, 14]
1.33 and 1.38 and 1.19: fold change [5, 12]
inactive: outcome [1] | outcome [2] | outcome [3] | outcome [4] | fold change [5, 11] 0.733 and 0.885 and 0.869 | outcome [8] | z-score [7, 15] -0.327
0.52: z-score [7, 16]
6820 and 9660 and 11500: cell count [5, 13]

NC(=O)NO
0.485: z-score [7, 16]
inactive: outcome [1] | outcome [2] | outcome [3] | outcome [4] | fold change [5, 11] 0.975 and 0.894 and 0.861 | outcome [8] | z-score [7, 15] -0.326 | viability [10, 17] 105% | viability [10, 18] 113% | viability [10, 21] 111% | viability [10, 22] 112% | viability [10, 24] 102% | viability [10, 25] 105% | viability [10, 26] 104% | viability [10, 27] 101% | viability [10, 28] 109% | viability [10, 29] 104% | viability [10, 30] 115% | viability [10, 31] 106% | viability [10, 32] 109% | viability [10, 33] 116% | viability [10, 34] 106% | viability [10, 35] 106% | viability [10, 36] 116% | viability [10, 37] 109% | viability [10, 38] 114% | viability [10, 39] 103% | viability [10, 40] 110% | viability [10, 41] 102% | viability [10, 42] 116% | viability [10, 44] 110% | viability [10, 45] 105% | viability [10, 46] 114% | viability [10, 47] 109% | viability [10, 48] 111%
10600 and 9680 and 9160: cell count [5, 14]
active: viability [10, 19] 95.9% | viability [10, 20] 97.6% | viability [10, 23] 98.6% | viability [10, 43] 96.8%
1.12 and 0.968 and 1.05: fold change [5, 12]
10300 and 8660 and 7880: cell count [5, 13]
